The AC50 is the midpoint of the concentration-response curve, whichever way the signal moves.

40 compounds from PubChem BioAssay (EPA / NIEHS) can be followed below.

Active and inactive are the calls of the source. The calls were made as follows: active = hit-call score of the fitted dose curve at least 0.9, where 1 is the maximum; inactive = score below 0.9.

Read-out in the assay: Cytochrome P450 (CYP2B6), CYP2B6 (gene 1555)
Put plainly: LTEA_HepaRG_CYP2B6: Life Technologies and Expression Analysis (LTEA) Assay for Cytochrome P450 (CYP2B6) using HepaRG (AID 2283481). To be noted: mRNA level, 48 h; actives raise or lower the signal. The procedure: LTEA_HepaRG is a cell based, multiplexed-readout assay that uses HepaRG, a human liver cell line, with measurements taken at 48 hours after chemical dosing on a 96-well plate.LTEA_HepaRG_CYP2B6 is one of 102 assay component(s) measured in the LTEA HepaRG cell culture assay. It is a marker of NR mediated metabolism.Data from the assay component LTEA_HepaRG_CYP2B6 was analyzed into 1 endpoint. This assay endpoint, LTEA_HepaRG_CYP2B6, was analyzed with bidirectional fitting relative to DMSO as the negative control and baseline of activity. Using a type of inducible reporter, measures of mRNA induction for gain or loss-of-signal activity can be used to understand regulation of transcription factor activity. To generalize the intended target to other relatable targets, this assay endpoint is annotated to the cyp intended target family, where the subfamily is xenobiotic metabolism.
A total of 1060 chemcials from the ToxCast library were tested in eight-point concentration-response experiments. Cell culture and cytotoxicity assays were conducted at Thermo Fisher Scientific's Custom Services facility (Madison, WI). A single lot of human HepaRG cells (Thermo Fisher Scientific, Frederick, MD) was used for the cell culture experiments. 96-well format collagen type I coated plates of human HepaRG cells were prepared using established methods. Briefly, cryopreserved HepaRG cells were thawed, plated at a density of approximately 100,000 cells/well in HepaRG Thaw, Plate, and General Purpose media (HPRG770, Thermo Fisher Scientific), and incubated for 48 hours. 0.5% DMSO was selected as vehicle control to balance the requisite need of DMSO in HepaRG cultures to maintain differentiation (for example, baseline metabolism, proportions of hepatocytes vs. cholangiocytes), while enabling further hepatic receptor pathway activation (for example, PXR and CAR) in response to chemical exposure. 48 hours after plating, the culture medium was replaced with HepaRG Serum-Free Incudtion Media. Cells were exposed to each test chemical in duplicate and maintained in CO2 incubators for another 48 hours. Chemical plates were thawed to room temperature and 200x concentrations of treatment groups were prepared. 8-point conentration-reponse curves were made with the highest exposure at 100 uM, followed by half-log dilutions, all in 0.5% DMSO. Each test plate contained variouse controls, induction positive controls (1mM phenobarbital), cytotoxicity positive controls ([…] aflatoxin B1), vehicle controls (0.5% DMSO), and total lysis controls (0.5% DMSO). Cell morphology images were taken using an Essen IncuCyte FLR automated microscope, with six 96-well plates imaged in about 24 minutes. Images were captured and exported and JPEG files. Spent culture media was transfered to black-well plates for the LDH assay, and remaining media was sorted at -80 C for later use. Cells were treated with RLT buffer and frozen until shipped for gene expression analysis. Total RNA was isolated from the cell suspension in 75 uL of Buffer RLT (Qiagen, Germantown, MD 20874) by Quintiles/Expression Analysis (Durham, NC) using a custom isolation procedure. Total RNA from each plate well was transferred to a preamplification plate. Fluidigm's 96.96 Dynamic ArrayTM (Fluidigm, Amsterdam, the Netherlands) technology was used for gene expression analyses by quantitative reverse transcription polymerase chain reaction (qRT-PCR, performed by Quintiles/Expression Analysis, Durham, NC)89. Standard TaqManTM Assays (Applied Biosystems/ThermoFisher Scientific, Foster City, CA) were used to assess the expression of 93 genes selected based on their selectivity and sensitivity to important hepatic receptors known to be modulated by environmental chemicals; importance in human hepatocyte functionality; and hepatotoxicity. […]
Turning to `O=[N+]([O-])c1ccc(Cl)c(Cl)c1`, the call was inactive.

Consider `CCN(CC)c1ccccc1`, for which the compound was classed as inactive. As for `CCOc1ccc(C(C)(C)COCc2cccc(Oc3ccccc3)c2)cc1`, the AC50 is 0.63 µM (active). For `ClC(Cl)(Cl)c1ccccc1`, the result was inactive.

As for `O=P(Oc1ccccc1)(Oc1ccccc1)Oc1ccccc1`, the half-maximal activity concentration (AC50) is 1.23 µM (active).

In the case of `CCOP(=S)(Oc1ccc([N+](=O)[O-])cc1)c1ccccc1` (stereo not given), the half-maximal activity concentration (AC50) is 1.05 µM (active). `CCCCCCCc1ccc(O)cc1`: the compound was classed as inactive. Take `c1ccc2c(c1)Nc1ccccc1S2`: the AC50 was 36.6 µM (active).

`Cc1ccc([N+](=O)[O-])cc1C`: the result was inactive.

`CC(C)(C)OOC(C)(C)C`: the outcome was inactive. On the same count and under the same terms, the value for `Cc1cccc(N)c1` was “inactive”.

On to `CCC(C)(C)c1ccc(O)cc1`, for which the outcome was inactive.

Regarding `[N-]=[N+]=[N-]`, the AC50 was 88.3 µM (active). On to `c1ccc(OP(Oc2ccccc2)Oc2ccccc2)cc1`, for which the result was inactive.

As for `CCC1(c2ccccc2)C(=O)N=C(O)NC1=O` (stereo not given), the AC50 is 34.7 µM (active). Still for that read-out and setting: to `O=P1(N(CCCl)CCCl)NCCCO1` (stereo not given) belongs 50 µM (active). With `CC(Cl)(Cl)C(=O)O`, the call was inactive. For `CCCCN(CCCC)N=O`, the compound was called inactive. For `Nc1cc2c3c(c1)C(c1ccccc1)=N[C@@H](NC(=O)c1cccnc1)C(=O)N3CC2`, the concentration at half-maximal activity (AC50) was 3.51 µM (active). Take `ClC(Cl)c1ccccc1`: the concentration at half-maximal activity (AC50) is 22.8 µM (active).

Turning to `CCOP(=S)(OCC)SCSCC`, the AC50 is 4.47 µM (active). With `O=C(O)C(Cl)Cl`, the compound was classed as inactive. Still for that read-out and setting: the value for `CC(Cc1ccc(OCC(=O)O)cc1)NCC(O)c1csc(C(F)(F)F)n1` (stereo not given) was “inactive”; that for `Nc1ccc(Cl)cc1` was “inactive”; that for `CSC(C)(C)C=NO` was “inactive”. Regarding `Cc1ccc(N)cc1N`, the AC50 was 5 µM (active).

Consider `OCC1CO1` (stereo not given), for which the compound was classed as inactive. The same measure, in the same setting: to `CCCCc1ccccc1` belongs “inactive”. As for `CCNc1nc(Cl)nc(NC(C)(C)C)n1`, the AC50 was 1.01 µM (active). In the case of `O=C(O)C1C(C(=O)O)C2(Cl)C(Cl)=C(Cl)C1(Cl)C2(Cl)Cl` (stereo not given), the result was inactive. Same read-out and setting: the value for `c1nc[nH]n1` was “inactive”. For the compound `CCCCN(CCCC)SN(C)C(=O)Oc1cccc2c1OC(C)(C)C2`, the AC50 was 6.66 µM (active). For `O=[N+]([O-])c1ccccc1`, the call was inactive.

Turning to `CCOS(=O)(=O)OCC`, the outcome was inactive.

For the compound `COCCOCCO`, the AC50 was 1.15 µM (active). Same read-out and setting: the value for `CCCN(CCC)c1c([N+](=O)[O-])cc(C(C)C)cc1[N+](=O)[O-]` was 9.38 µM (active). On to `CCOC(=O)c1ccccc1C(=O)OCC`, for which the call was inactive. As to `Nc1ccc2ccccc2c1`, the AC50 was 13 µM (active). In the case of `CN(C)C(=O)Cl`, the result was inactive. As to `ClC1=C(Cl)C2(Cl)C3C(Cl)C(Cl)CC3C1(Cl)C2(Cl)Cl` (stereo not given), the AC50 is 0.994 µM (active).
